Source: PubChem BioAssay
Only some compounds are listed: those with a hit (about 7.3% of all), similar ones and a draw of the others.
ELG1 genotoxic: induces genotoxicity in HEK293T cells with luciferase-tagged ELG1. HEK293T ELG1-luciferase reporter, luminescence, 16 h. Potency, µM (doses to about 46 µM), inactives show at the top dose activity change, positive = activation, hits mostly activators. 330,000 compounds, 1.3% hits. AID 504466; also: % of control where 0% means no effect; nearly all actives have a fitted effect of over 60% in size
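Cells (2,000/well) expressing the ELG1-luciferase fusion are dosed by pin tool and kept 16 hr at 37 °C, 5% CO2. Signal comes from ONE-Glo luciferase reagent after 30 min at room temperature.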
SMN2 splice up: SMN2 splice variant enhancement. HEK293 SMN2-luciferase splicing reporter, luminescence, 30-36 h. Potency, µM (titrated, usually from 46.1 µM), for the others: at the highest dose activity change, positive = activation, hits mostly activators. 210,000 compounds, 2.8% hits. AID 1458; also: % of control where 0% means no effect; nearly all actives have a fitted effect of over 55% in size
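HEK293 cells carry an SMN2 minigene-luciferase reporter in which exon 7 inclusion puts luciferase in frame. Cells were seeded at 2000 cells/well, attached for 10-12 hours, then exposed to compounds for 30-36 hours at 37C before ONE-Glo luminescence.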
NPC1 promoter act: activators of NPC1 promoter. AID 485313. 320,000 compounds, 2.4% hits. Huh7 NPC1 promoter luciferase reporter, 24 h. Potency, µM (highest dose often 9.22 µM), for the others: top-dose activation, most hits filed as activators; also: % of control where 0% means no effect; nearly all actives have a fitted effect of over 60% in size
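In 1536-well qHTS, Huh7 cells harboring an NPC1 promoter–luciferase construct received compound for 24 h; activation was quantified by luminescence following luciferase reagent addition.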
Luc counter: Kinase-Glo luciferase inhibition (counter-screen). Q27757. Kinase-Glo luciferase, ATP luminescence, 8 min. Potency, µM (highest dose often 38.3 µM), inactives show at the top dose activity change, negative = inhibition, usual class: inhibitors. 200,000 compounds, 0.28% hits. AID 1379; also: % is scaled to controls: 0 for no effect and ±100 for the full control effect; nearly all actives have a fitted effect of over 60% in size
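Inhibition of Kinase-Glo luciferase light generation was assessed at 10 uM ATP in pH 7.2 imidazole buffer, with luminescence measured after eight minutes at ambient temperature.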
Rab9 prom act: Rab9 promoter activation; 320,000 compounds, 2.8% hits; Potency, µM (top dose mostly 9.22 µM), for the others: top-dose activation, negative = inhibition, actives largely listed as activators; Huh7 Rab9 promoter-luciferase reporter, luminescence, 24 h; also: % of control where 0% means no effect; nearly all actives have a fitted effect of over 60% in size
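Luminescence from Amplite-detected luciferase (10 minutes, ambient) reports Rab9 promoter activation. Before that, stable Rab9-luciferase Huh7 cells (1500/well, reduced-serum OP-MEM I plus 10% FBS) were exposed to compound for 24 hours at 37C.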
FLuc modulator: counter-screen for miR-21 project: firefly luciferase inhibitors or activators; P08659; AID 588342; 360,000 compounds, 6.9% hits; Potency, µM (titrated, usually from 57.5 µM), inactives show at the highest dose activity change, negative = inhibition, hits mostly inhibitors; purified FLuc, Km substrates, luminescence inhibition;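 also: plate controls were vehicle for no effect and reference inhibitor for full effect; nearly all actives have a fitted effect of over 55% in size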
Target sequence (P08659 whole entry, looked up): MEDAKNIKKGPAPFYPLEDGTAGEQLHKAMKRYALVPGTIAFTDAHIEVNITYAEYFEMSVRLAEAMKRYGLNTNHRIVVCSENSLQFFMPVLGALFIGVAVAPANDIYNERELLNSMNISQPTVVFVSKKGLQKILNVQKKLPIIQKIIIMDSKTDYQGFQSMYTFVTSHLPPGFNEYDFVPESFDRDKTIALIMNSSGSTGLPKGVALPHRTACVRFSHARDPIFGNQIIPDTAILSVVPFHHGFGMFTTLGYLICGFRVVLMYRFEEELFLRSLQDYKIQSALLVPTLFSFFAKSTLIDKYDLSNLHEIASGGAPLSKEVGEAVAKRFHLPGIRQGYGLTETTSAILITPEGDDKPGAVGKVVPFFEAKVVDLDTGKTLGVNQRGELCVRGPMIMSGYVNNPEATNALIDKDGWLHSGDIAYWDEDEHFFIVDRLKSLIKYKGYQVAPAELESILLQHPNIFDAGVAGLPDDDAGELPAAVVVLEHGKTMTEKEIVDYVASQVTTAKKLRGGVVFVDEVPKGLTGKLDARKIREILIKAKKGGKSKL
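Biochemical qHTS of compounds, final roughly 60 µM downward over six points, against 10 nM purified firefly luciferase using Km concentrations of substrates (10 uM D-luciferin, 10 uM ATP) in Tris acetate pH 7.5 buffer; luminescence output.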
Active calls of the source: *; u = inconclusive; x = no result shown; [ ] = remark or other dose. Calls follow the shape of the dose curve; as a rule, active = well fitted curve in the direction sought with a large enough effect; inconclusive = small, poorly fitted or top-dose-only effect, or another doubt; inactive = no such curve, though single readings can be large; an effect the other way counts as inactive or inconclusive. Potency is read from the fitted curve at half-maximal effect.

SMILES	ELG1 genotoxic	SMN2 splice up	NPC1 promoter act	Luc counter	Rab9 prom act	FLuc modulator
O=C1C=C(N2CCCCCC2)C(=O)N1c1ccc(Cl)cc1	u	x	1.58µM*	x	2.24µM*	2.13µM*
Cc1cc(=O)nc2c3ccccc3n(C(C)C(=O)NCCC(C)C)n12 (centres undefined)	-1.7%	x	0.4%	x	0.2%	-1.4%
CCN1CCN(c2ccc(NC(=O)c3ccc4c(c3)OCCO4)cc2C)CC1	u	x	2.82µM*	x	1.58µM*	6.75µM*
Cc1onc(-c2c(F)cccc2Cl)c1-c1nnc(-c2cccc3ccccc23)o1	1.6%	x	3.0%	x	-3.9%	3.2%
Cc1ccc(C2C=C(c3ccccc3)Nc3nc(NS(=O)(=O)c4ccccc4)nn32)cc1 (centres undefined)	x	7.3%	x	x	x	u
Cc1ccc2nc(SCC(=O)N3CCCC3)[nH]c2c1	3.66µM*	11.2µM*	2µM*	-3.9%	1.41µM*	6.75µM*
Cc1ccc(-c2noc(C3CCCN(C(=O)c4cccc([N+](=O)[O-])c4)C3)n2)o1 (centres undefined)	0.9%	x	u	x	u	-18.2%
COc1ccc(C(=O)O/N=C(\N)c2ccncc2)cc1OC	17.4%	17.1%	-1.4%	-4.1%	9.7%	-12.3%
CN(C)/C=N/c1sc2c(c1C#N)CCCC2	14.9%	-28.2%	21.9%	-3.4%	26.4%	u
CN(C)c1ccc(NC(=O)Nc2cccc3ccccc23)cc1	15.6%	11.8%	28.2%	2.6%	u	2.69µM*
CCOC(=O)c1ccc(Nc2cc(C)nc(-c3ccccc3)n2)cc1	-5.0%	x	-38.7%	x	-10.9%	-15.3%
O=S(=O)(O)c1cccc2c(N=Nc3ccc(O)c4ncccc34)cccc12	-3.3%	x	-1.6%	x	-1.8%	15.1µM*
Cc1cccc(N/C=C/C(=O)c2ccc(Cl)cc2)c1	u	x	0.562µM*	x	0.355µM*	0.675µM*
COc1cc(/C=C2\SC(N3CCC(C)CC3)=NC2=O)ccc1O	18.3µM*	x	9.4%	x	22.8%	10.7µM*
CCCOc1ccc(-c2nnn(CC(=O)N3CCCCC3)n2)cc1	-5.6%	x	1.3%	x	-2.4%	16.9µM*
O=C(NCCO)c1cccc(Cl)c1	x	-2.4%	u	-2.8%	0.0063µM*	4.4%
CCC(C)NC(=O)C1=CCN(S(=O)(=O)c2ccc(C)cc2)CC1 (centres undefined)	-2.0%	x	-4.5%	x	1.4%	3.9%
Cc1cc(N/N=C/c2ccccc2Cl)nc(NCc2ccccc2)n1	-7.5%	-31.0%	-2.0%	-2.9%	-5.2%	7.57µM*
COc1ccc(NC(=O)COc2ccc3c(c2)OCO3)cc1	-3.1%	x	15.4%	x	11.0%	u
O=C1/C(=C\c2ccc(Br)o2)SC(=Nc2ccccc2)N1c1ccccc1	-0.5%	-24.0%	1.3%	2.2%	0.2%	3.5%
COc1ccc(OC)c(C(=O)Cn2nnc(-c3ccc(N4CCOCC4)cc3)n2)c1	-6.7%	x	-0.2%	x	0.8%	9.53µM*
c1ccc(-n2cnc3cc(NCc4ccncc4)ccc32)cc1	1.3%	-96.1%	21.6%	23.0%	u	23.9µM*
Cc1c(NC(=O)c2ccc3c4c(cccc24)CC3)c(=O)n(-c2ccccc2)n1C	-11.4%	-8.3%	-0.6%	16.7%	1.2%	-4.9%
CCc1ccccc1NC(=O)Cn1c(=O)n(Cc2ccc3c(c2)OCO3)c(=O)c2ccc(C(=O)NC3CCCCC3)cc21	x	0.5%	x	x	x	2.0%
O=C(CCC(=O)Nc1nnc(C2CCCCC2)s1)NCc1cccs1	-4.7%	-20.7%	-4.3%	-3.0%	-0.5%	6.2%
SMILES	ELG1 genotoxic	SMN2 splice up	NPC1 promoter act	Luc counter	Rab9 prom act	FLuc modulator
O=[N+]([O-])c1ccc(Cl)c(S(=O)(=O)Nc2cccc(-c3ccc(N4CCOCC4)nn3)c2)c1	10.3µM*	x	u	x	u	2.39µM*
CCOC(=O)c1c(C)[nH]c(C(=O)CSc2ccc(Cl)cc2)c1C	u	11.2µM*	u	-1.8%	u	6.01µM*
COc1ccc(-c2cc(-c3ccc(Cl)cc3)n[nH]2)c(O)c1	u	x	1.78µM*	x	2.51µM*	6.01µM*
Cc1cc(C(=O)COC(=O)C2CCN(C(=O)c3ccc(Cl)cc3)CC2)c(C)n1CC1CCCO1 (centres undefined)	9.8%	2.9%	-3.8%	0.8%	8.0%	15.1µM*
Cc1cc(C(=O)Nc2sc(C)c(-c3ccc(F)cc3)c2C(N)=O)no1	u	12.8%	3.16µM*	-3.6%	3.16µM*	1.2µM*
Cc1ccccc1-c1nc2ccccc2[nH]1	u	11.2µM*	u	-22.7%	u	16.9µM*
CCCN1Cc2cccc(C(=O)Nc3ccc(C)cc3)c2C1=O	-7.1%	-4.1%	-3.2%	-0.8%	-1.3%	-14.5%
COC(=O)c1cc(OC)c(OC)cc1NC(=S)Nc1cccc(Cl)c1	-0.3%	-14.0%	-7.1%	-0.3%	6.3%	7.6%
CCc1cccc(C)c1NC(=O)c1cc(S(=O)(=O)N2CCC3(CC2)OCCO3)ccc1F	x	x	x	x	x	0.1%
O=C(N/N=C/c1cn(-c2cccs2)nc1-c1ccccc1)c1ccccc1O	-1.9%	x	-2.1%	u	-3.8%	9.53µM*
C=CCNC(=O)c1ccc2c3n(nc2c1)-c1ccccc1CO3	u	x	0.447µM*	x	u	0.675µM*
Cc1c(Cl)c([N+](=O)[O-])nn1CCCC(=O)Nc1cccc(Cl)c1	-1.5%	3.8%	-23.9%	5.5%	-5.7%	10.4%
COc1ccc(Nc2cc(C(=O)NCCCN(C)C3CCCCC3)c3ccccc3n2)cc1	x	-8.6%	x	x	x	-0.9%
O=C(Nc1nnc(SCc2ccccc2F)s1)C1=COCCO1	10.3µM*	x	2.51µM*	x	3.55µM*	16.9µM*
COC(=O)C1=C(C)NC(=O)NC1c1cn(-c2ccccc2)nc1-c1cccs1 (centres undefined)	0.3%	1.1%	-1.4%	1.6%	-11.0%	-5.1%
O=C(Nc1ccc(C(=O)c2ccccc2)cc1)c1ccccc1	u	x	3.55µM*	x	2µM*	10.7µM*
COc1ccc(/C(N)=N/OC(=O)c2cccc([N+](=O)[O-])c2C)cc1	u	27.5%	19.9%	-5.2%	25.7%	16.9µM*
COc1ccc(OCc2cc(C(=O)NCC3CCOCC3)no2)c(Cl)c1	u	x	u	x	u	13.5µM*
COc1ccc(NC(=O)COC(=O)/C=C/c2ccc(OC)c(S(=O)(=O)N3CCOCC3)c2)cc1	2.6%	9.4%	-0.8%	-3.2%	9.6%	1.3%
CCOC(=O)c1ccc(Nc2cnc3ccccc3n2)cc1	9.2µM*	12.6µM*	2.24µM*	-1.2%	1.78µM*	2.39µM*
COc1cc(N)ccc1NC(=O)c1cc2ccccc2o1	u	x	3.98µM*	x	3.16µM*	10.7µM*
O=C(NNC1=NS(=O)(=O)c2ccccc21)c1ccc(Cl)cc1	-6.3%	-5.4%	u	3.4%	u	3.38µM*
CC(/C=N/NC(=O)c1ccncc1)=C\c1ccccc1	5.5%	-6.9%	19.5%	-5.2%	-2.5%	7.57µM*
